Screening results as filed in PubChem.
Shown are actives, neighbours in structure and some others; about 13% of the full set was active somewhere.
HCV inh = inhibitors of hepatitis C virus infection | Huh7.5.1 HCVcc-Cre infection, luciferase reporter, 44 h | Potency, µM (series often up to 41.8 µM), inactives show at the top dose activity change, negative = inhibition, most hits filed as inhibitors | actives 3.4% (n = 340,000) | AID 651820; note: potency is the fitted concentration of half-maximal effect
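Compounds are dispensed onto cells plated 4 h earlier at 1,000 per well, with HCVcc-Cre virus (about 0.5 moi) added next. Following 44 h of culture, luminescent signal is measured for 15 sec after 15 min with substrate at room temperature.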
Pf growth 96h = P. falciparum growth inhibition at 96 hour, primary screen for plastid delayed-death inhibitors; Potency, µM (top dose mostly 28.7 µM), for inactives: at the top dose activity change, negative = inhibition, usual class: inhibitors; AID 504834; actives 6.9% (n = 320,000); P. falciparum luciferase reporter growth, 96 h; note: potency is the fitted concentration of half-maximal effect
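Cell-based qHTS: luciferase-tagged P. falciparum in erythrocytes (2% hematocrit, 0.05% parasitemia final) incubated with compounds for 96 hours, 37 C, 5% CO2; luciferase detection reagent then added and luminescence measured.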
HCMV inh = human cytomegalovirus inhibition; AID 1259415; activity change, negative = inhibition, % at 57.5 µM; actives 4.5% (n = 410,000); HFF cells, HCMV-luciferase reporter, 72 h; hits give low values; in the data active = activity change below about -60%; inconclusive = no clear call, values can overlap the other calls; inactive = above about -39%
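Two-dose cell screen: HFF monolayers treated with compounds and infected with luciferase-expressing HCMV at 1 PFU/cell, 72 h at 37C, then lysed for luciferase measurement.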
Pf growth 48h = P. falciparum growth inhibition at 48 hours (one generation); P. falciparum luciferase growth in erythrocytes, 48 h; Potency, µM (top dose mostly 28.7 µM), for inactives: at the top dose activity change, negative = inhibition, most hits filed as inhibitors; actives 5.9% (n = 310,000); note: potency is the fitted concentration of half-maximal effect
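Luminescence readout; reporter = integrated firefly luciferase in P. falciparum. RBC culture at 2% hematocrit, 0.1% parasitemia final, 37 C/5% CO2; decreased signal taken as growth inhibition.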
The depositor's hits bear a star; i = inactive; ? = inconclusive; / = no result given; [ ] = remark or other dose. Unless noted, calls come from the whole dose curve; as a rule, active = well fitted inhibition curve with a large enough effect; inconclusive = small, poorly fitted or top-dose-only effect, or another doubt; inactive = no such curve, though single readings can be large or run the other way. % is set by controls: 0 for no effect and ±100 for the full control effect.

SMILES | HCV inh | Pf growth 96h | HCMV inh | Pf growth 48h
O=C1Nc2cc(C(=O)NCCCN3CCOCC3)ccc2S/C1=C/c1ccccc1F | 8.91µM* | ? | -27.7 | ?
COC(=O)CSc1nc2sc3c(c2c(=O)n1-c1ccc(OC)cc1)CCN(C)C3 | -25.9% | 5.22µM* | 23.7 | 6.57µM*
COc1ccc(OC)c(N(CC(=O)N2CCC(C)CC2)S(=O)(=O)c2ccc(OC)c(OC)c2)c1 | 17.1% | 2.62µM* | 4.8 | ?
CCCCN(C)CCCNC(=O)c1cn(C)c2ccc(S(=O)(=O)N(C)C3CCCCC3)cc2c1=O | ? | 4.7% | ? | ?
Cc1ccc(OCC(O)CN2CCC(Cc3ccccc3)CC2)c(C)c1 (centres undefined) | 11.2µM* | ? | -77.1* | -20.8%
O=C1C=C(O)C(n2cncn2)C(c2ccc(F)cc2)C1 (centres undefined) | 11.1% | -7.1% | -36.7 | i
Cc1ccccc1C(=O)c1c[nH]c(C(=O)NCCc2ccccn2)c1 | -7.9% | 9.28µM* | 17.3 | 11.7µM*
COC(=O)C1=C(c2ccc(F)cc2OCc2ccccc2)C[C@@H]2CC[C@H]1N2C(=O)NC(C)C | ? | ? | -32.7 | 9.28µM*
CC(O)[C@H]1CN=C(N)N1CCCCC1CCCCC1 (some centres undefined) | 11.2% | 3.29µM* | -30.8 | 9.28µM*
CCN(CC)CC#Cc1ccc(C)cc1 | 18.5% | 20.1% | 0.2 | 14.3%
COc1cccc(OCC(O)CNC(C)c2ccccc2)c1 (centres undefined) | ? | ? | 16.2 | -29.5%
CC[C@H]1CN2CCC1C[C@@H]2[C@@H](O)c1ccnc2ccc(OC)cc12 (some centres undefined) | -15.4% | / | ? | /
c1ccc2c(CNC3CCCCC3)c[nH]c2c1 | 3.9% | 13.1µM* | -29.0 | /
CCc1ccc(OCC(=O)NNC(=S)NC(=O)C2CCCCC2)c(Br)c1 | -11.4% | 8.9% | 14.5 | 25.0%
COC(=O)C1=C(c2ccc(F)cc2OCc2ccccc2)C[C@@H]2CC[C@H]1N2C(=O)NC1CCCCC1 | 10.6% | 14.7µM* | -15.5 | ?
CCCCOc1cccc(C(=O)N(Cc2ccc(Cl)cc2)C2CCS(=O)(=O)C2)c1 (centres undefined) | / | / | 11.5 | /
COc1ccccc1N(CC(=O)NC1CCCC1)S(=O)(=O)c1ccc(C)cc1 | -9.1% | 14.7% | -17.1 | ?
O=S(=O)(c1ccc(Br)cc1)c1nc(-c2ccco2)oc1SCc1ccccc1Cl | / | / | -2.8 | /
CC(=O)Oc1ccc(/C=C/c2nc3ccccc3c(=O)o2)cc1 | 30.9% | 11.7µM* | -28.8 | 168.0%
CN(C)/C=C/C(=O)/C=C/c1cn(-c2ncc(C(F)(F)F)cc2Cl)c2ccccc12 | -8.2% | ? | 20.8 | 13.1µM*
Cc1scc(C(=O)NNC(=S)NC(C)c2ccccc2)c1C (centres undefined) | -14.3% | 1.3% | -77.6* | 7.0%
CCOC(=O)N1CCN(Cc2nc3c(c(=O)n(C)c(=O)n3C)n2Cc2ccccc2C)CC1 | 2.2% | ? | -20.5 | 10.4µM*
Cc1ccccc1N1C(=O)c2cc(N)ccc2N/C1=C\F | / | ? | / | -6.9%
Cc1ccc(-n2c(SCC(=O)N3CC(=O)Nc4ccccc43)nc3ccccc3c2=O)cc1C | ? | 8.28µM* | -80.0* | 10.4µM*
CCCCCc1cc(O)c2c3c(c(=O)oc2c1)CN(C)CC3 | 10µM* | -5.8% | -34.5 | ?
SMILES | HCV inh | Pf growth 96h | HCMV inh | Pf growth 48h
O=C(c1ccc(F)cc1)N1CC(=O)N2[C@H](CO)[C@H](c3ccc(Br)cc3)[C@@H]2C1 | / | / | -18.1 | /
O=[N+]([O-])c1c(NCCCO)cc(N2CCN(Cc3ccc4c(c3)OCO4)CC2)c2nonc12 | ? | 32.7% | -77.7* | ?
O=C(NCc1ccc(Cl)cc1)c1cnc(N2CCCCC2)c2ccccc12 | / | / | 0.4 | /
Cc1cc(/C=C2\SC(=S)N(Cc3ccco3)C2=O)c(C)n1-c1cccnc1 | ? | ? | 4.2 | 2.9%
CCCOc1c(OC)cccc1C1CC(=O)Nc2cc3c(cc21)OCO3 (centres undefined) | 11.2µM* | -17.8% | -19.1 | ?
CCN(CC(=O)NCc1ccc(F)cc1)C(=O)COc1ccc(C)c(C)c1 | ? | 10.4% | -65.4* | 3.3%
CC1CCCCN1C(=O)COc1ccc(S(=O)(=O)N2CCCC2)cc1[N+](=O)[O-] (centres undefined) | 7.2% | 11.7µM* | -19.6 | -25.8%
CCc1ccccc1NC(c1nnc(-c2cccc(F)c2)o1)c1ccc(F)cc1Cl (centres undefined) | / | / | -13.5 | /
CCCSc1ccc([C@@H]2[C@@H]3C(=O)N(CC)C(=O)[C@@H]3[C@]3(C(=O)OC)CCCCN23)cc1 | -12.5% | / | -16.5 | /
